Screening results from PubChem.
CD11b adhes enh = increases human CD11b/CD18 adhesion to fibrinogen; K562 CD11b/CD18 adhesion to fibrinogen, ATPlite luminescence; 93,000 tested, 0.07% active; P05107+P11215; activation, % at 10 µM;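 active = 10 µM primary screen giving 50% or more activity, confirmed by 40% or more on retest at that dose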
Target sequence (P05107 whole entry, looked up, other chains not shown): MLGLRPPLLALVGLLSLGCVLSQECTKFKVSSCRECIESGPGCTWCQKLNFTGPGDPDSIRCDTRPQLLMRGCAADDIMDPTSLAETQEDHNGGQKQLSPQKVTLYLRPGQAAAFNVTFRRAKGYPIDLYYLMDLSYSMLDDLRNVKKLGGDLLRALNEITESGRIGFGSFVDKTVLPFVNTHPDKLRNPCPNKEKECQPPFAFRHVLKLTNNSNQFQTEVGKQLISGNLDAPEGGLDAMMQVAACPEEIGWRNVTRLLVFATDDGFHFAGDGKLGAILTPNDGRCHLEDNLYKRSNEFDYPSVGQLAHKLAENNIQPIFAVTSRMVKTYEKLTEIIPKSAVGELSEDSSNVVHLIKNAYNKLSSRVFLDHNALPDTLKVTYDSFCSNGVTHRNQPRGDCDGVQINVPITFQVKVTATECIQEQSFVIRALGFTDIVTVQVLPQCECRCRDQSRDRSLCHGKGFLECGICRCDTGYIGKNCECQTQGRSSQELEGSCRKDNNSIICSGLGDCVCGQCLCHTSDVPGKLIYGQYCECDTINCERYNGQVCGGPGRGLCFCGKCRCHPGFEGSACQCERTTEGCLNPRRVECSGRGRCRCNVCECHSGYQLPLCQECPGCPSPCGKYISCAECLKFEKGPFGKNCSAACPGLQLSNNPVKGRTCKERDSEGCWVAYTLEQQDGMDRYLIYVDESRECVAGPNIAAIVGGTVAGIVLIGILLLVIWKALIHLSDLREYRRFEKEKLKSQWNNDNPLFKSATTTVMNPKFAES
Mac1 fbg inh = blocks human CD11b/CD18 adhesion to fibrinogen | K562 CD11b/CD18 adhesion to fibrinogen, ATPlite luminescence; Mn2+ added to activate the integrin | inhibition, % at 10 µM | 93,000 tested, 0.54% active;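 active = primary inhibition of 50% or more at 10 µM, then 40% or more on retest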
CYP2C19 act = cytochrome P450 2C19 (human) activation; activation factor at 5 µM; P33261; recombinant CYP2C19, luciferin-H EGE luminescence; hits give high values; 0 = fully inhibited enzyme, 1 = untreated enzyme; AID 1025; 96,000 tested, under 10 active;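 active = activation factor of at least 2 at 5 µM in the primary screen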;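 note: 0 = wells with 2.5 mM tranylcypromine and 1 = vehicle-only wells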
CYP2C9 inh = inhibitors of human CYP2C9; 96,000 tested, 20% active; inhibition, % at 5 µM; CYP2C9 Supersomes, luciferin-H conversion, luminescence;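 active = blocking of liver enzyme CYP2C9 beyond about 50% at 5 µM, limit read from the data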
CYP2C9 activ = increases human cytochrome P450 2C9 activity; P11712; recombinant CYP2C9, luciferin-H conversion, luminescence; hits give high values; factor 1 = untreated enzyme, 0 = blocked; activation factor at 5 µM; 96,000 tested, 1.4% active; AID 1024;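 active = activation factor of 2 or more for CYP2C9 at a 5 µM dose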;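 note: 0 = sulfaphenazole-blocked wells and 1 = vehicle-only wells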
CYP2C19 inhib = inhibitors of human CYP2C19 | CYP2C19 Supersomes, luciferin-H EGE luminescence, 30 min | inhibition, % at 5 µM | 96,000 tested, 21% active | AID 778;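 active = CYP2C19 inhibition above a set limit at 5 µM in the primary screen, cut at about 50% in these data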;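 note: plate controls were negative control wells for no effect and 2.5 mM tranylcypromine positive control for full effect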
An asterisk follows results filed as active; . = no result shown. Sampled rows, rich in hits. Any-hit rate of the full collection: about 28%.

SMILES	CD11b adhes enh	Mac1 fbg inh	CYP2C19 act	CYP2C9 inh	CYP2C9 activ	CYP2C19 inhib
CC(=O)OC1COC(N2CCc3cc([N+](=O)[O-])ccc32)C(OC(C)=O)C1OC(C)=O (stereo not drawn)	.	.	0.3	81*	0.2	72*
c1ccc(-c2ccc(OCCCn3cncn3)cc2)cc1	4	0	0.3	71*	0.3	70*
Cc1nn(C(=O)c2cccnc2)c(C)c1Sc1ccc(Br)cc1	-3	-9	0.3	29	0.7	70*
CCOC(=O)N1CCN(C(=S)Nc2cccc(C)c2)CC1	.	.	0.7	-6	1.1	34
Cc1cc(Nc2c(C)n(C)n(-c3ccccc3)c2=O)n2c(nc3ccccc32)c1C#N	-1	0	0.7	40	0.6	27
O=C(Nc1cc(S(=O)(=O)N2CCOCC2)ccc1O)c1ccco1	.	.	0.6	24	0.8	36
Cc1ccc(S(=O)(=O)N2CC3CCC2C3)cc1 (stereo not drawn)	-2	-1	0.4	-36	1.4	65*
CCC(Sc1nc2c(c(=O)[nH]1)CCC2)C(=O)Nc1cccc(OC)c1 (stereo not drawn)	6	-14	0.8	62*	0.4	23
Cc1ccc(-c2nc(CS(=O)CC(=O)NC3CCC(C)CC3)c(C)o2)cc1 (stereo not drawn)	4	-3	0.3	89*	0.1	67*
CCCn1c(CNS(=O)(=O)c2ccc(C)cc2)nc2ccccc21	-2	-11	0.6	-23	1.2	36
Cc1csc(NC(=O)c2cc3c(s2)CCCC3)n1	-6	70	0.8	9	0.9	16
CCOc1ccc(-c2nc(C#N)c(N3CCN(Cc4ccccc4)CC3)o2)cc1	-1	9	0.6	67*	0.3	36
O=C(Cc1ccccc1)Nc1ccc(N2CCCC2)cc1	7	3	0.8	14	0.9	24
O=S(=O)(c1cccs1)N1CCN(Cc2nc3ccccc3s2)CC1	4	2	0.2	83*	0.2	85*
O=C(Nc1ccc(N2CCOCC2)cc1)C1CCCN(S(=O)(=O)c2cccc(C(F)(F)F)c2)C1 (stereo not drawn)	10	12	0.4	12	0.9	63*
COC(=O)[C@H](C)NC(=O)/C=C/c1ccc(OC)cc1	0	-8	.	.	.	.
CC(=O)Nc1nonc1NC(=O)CSc1nc2ccccc2o1	0	1	0.5	36	0.6	53*
Cc1nc(NS(=O)(=O)c2cccs2)c2c3c(sc2n1)CCC3	0	5	1.1	3	1	-8
CC(C)C(=O)Nc1ccccc1N1CCN(C(=O)c2ccccc2)CC1	0	-10	0.3	63*	0.4	68*
Cc1ccccc1Cn1nc(C)c(NC(=O)c2noc3c2CCCC3)c1C	-3	-6	0.8	58*	0.4	23
Cc1ccc(C(=O)NNC(=O)CSc2nnc3c(n2)[nH]c2ccc(C)cc23)cc1	.	.	1.2	-18	1.2	-18
COc1ccc(CC(NC(C)=O)C(=O)NC2CCN(C(=O)Nc3ccc(Cl)cc3)CC2)cc1OC (stereo not drawn)	-1	10	0.9	10	0.9	5
c1ccc(Nc2cc(-c3ccccc3)nc3ncnn23)cc1	-3	2	0.5	20	0.8	45
CCNC(=O)NCCc1c[nH]c2ccc(Cl)cc12	-2	4	0.2	44	0.6	78*
Cc1cccc(C(=O)NCCc2csc(C)n2)c1	5	-5	0.9	4	1	12
SMILES	CD11b adhes enh	Mac1 fbg inh	CYP2C19 act	CYP2C9 inh	CYP2C9 activ	CYP2C19 inhib
Cn1c(NC(=O)c2cccc(Cn3cc(Cl)cn3)c2)nc2ccccc21	4	-2	1	-3	1	2
Cc1cccc(C)c1N(CC(O)Cn1c2ccccc2c2ccccc21)S(C)(=O)=O (stereo not drawn)	-4	-5	0.2	72*	0.3	80*
O=C(CCSc1nnc(-c2ccncc2)o1)Nc1ccccc1	-5	-48	0.1	85*	0.2	86*
CC(=O)Oc1c(C)cc(O)c2ccccc12	-4	-5	0.4	19	0.8	62*
Cc1ccc2c(c1)c1c(n2CC(O)Cn2nc(C)c(Br)c2C)CCCC1 (stereo not drawn)	0	16	0.4	72*	0.3	64*
CCOC(=O)C(C)Oc1ccc(C2NC(=O)NC(C)=C2C(C)=O)cc1Br (stereo not drawn)	1	-9	0.7	72*	0.3	31
O=C(c1cnc(N2CCN(c3ncccn3)CC2)c2ccccc12)N1CCN(c2ncccn2)CC1	0	22	0.6	64*	0.4	42
O=C(Nc1ccc(S(=O)(=O)NC2CCCC2)cc1)c1cnccn1	3	-2	0.7	95*	0.1	28
C=CCNC(=O)c1ccc(Sc2ccccc2)c([N+](=O)[O-])c1	-4	-2	0.2	70*	0.3	76*
O=C(CN1C(=O)c2ccccc2S1(=O)=O)NCc1ccccn1	-4	-9	1	-8	1.1	4
COCCNCCOCCOc1ccc(Cl)c(C)c1	-2	2	0.7	-4	1	32
Cc1cccc(C)c1NC(=O)CSc1nnc(Cn2nnc(-c3ccccc3)n2)n1-c1ccccc1	0	-3	0.3	92*	0.1	74*
CCCCNC(=O)c1ccc(S(=O)(=O)c2ccc(Cl)cc2)c(NC(C)=O)c1	0	-1	0.5	38	0.6	49
CCOc1ccc(S(=O)(=O)Nc2cc(OC)ccc2OC)cc1	7	12	0	55*	0.4	100*
CCOc1ccc(C(=O)c2ccncc2)cc1	-5	-18	0.1	75*	0.2	87*
COC(=O)C1=C(C)N(C)C(C)=C(C(=O)OC)C1c1ccccc1C	-2	-6	0	96*	0	98*
Cn1cc(C(=O)N2CCN(C(=O)c3ccco3)CC2)c2c3ccccc3n(C)c2c1=O	-5	6	1.1	8	0.9	-11
CCN(CC)S(=O)(=O)c1cccc(C(=O)Nc2cc(C)nn2-c2ccccc2)c1	-3	-3	.	.	.	.
COc1cccc(C2CC(C(F)(F)F)n3ncc(C(=O)NCc4ccco4)c3N2)c1 (stereo not drawn)	2	0	0.3	83*	0.2	67*
COc1ccc(-c2cc(C(F)(F)F)n3nc(C(=O)NCCCn4ccnc4)cc3n2)cc1	-1	9	0.2	98*	0	83*
COc1cc2c(C#N)c(N3CCc4ccccc4C3)nc(N)c2c(N)n1	7	42	0.2	85*	0.2	81*
Cc1cc(C)n(CC2CC(=O)N(c3ccc(Cl)c(Cl)c3)C2=O)n1 (stereo not drawn)	-1	-17	0	77*	0.2	99*
CC(=O)NCCn1c(SCC#N)nc2ccccc2c1=O	-1	-2	0.8	6	0.9	24
O=c1c2c(nc3c(-c4ccccc4)c[nH]n13)CCCC2	1	22	0.8	37	0.6	15
